Screens as filed in PubChem BioAssay.
SMN2 splice enh: SMN2 splice variant enhancement. Potency, µM (doses to about 46.1 µM), for inactives: top-dose activity change, positive = activation, usual class: activators. actives 2.8% (n = 210,000). HEK293 SMN2-luciferase splicing reporter, luminescence, 30-36 h. AID 1458; further: % of control where 0% means no effect; nearly all actives have a fitted effect of over 55% in size
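HEK293 cells carry an SMN2 minigene-luciferase reporter in which exon 7 inclusion puts luciferase in frame. Cells were seeded at 2000 cells/well, attached for 10-12 hours, then exposed to compounds for 30-36 hours at 37C before ONE-Glo luminescence.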
Rab9 promoter act: activates the Rab9 promoter | Huh7 Rab9 promoter-luciferase reporter, luminescence, 24 h | Potency, µM (series often up to 9.22 µM), inactives show at the highest dose activation, negative = inhibition, usual class: activators | actives 2.8% (n = 320,000) | AID 485297; further: % of control where 0% means no effect; nearly all actives have a fitted effect of over 60% in size
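Luminescence read-out: Huh7 cells stably expressing Rab9-luciferase, treated 24 h with compound at 37 °C, then lysed with luciferase reagent for 10 min at ambient before reading.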
NPC1 promoter act: activators of NPC1 promoter | Huh7 NPC1 promoter luciferase reporter, 24 h | Potency, µM (top dose mostly 9.22 µM), without a hit: at the top dose activation, actives largely listed as activators | AID 485313 | actives 2.4% (n = 320,000); further: % of control where 0% means no effect; nearly all actives have a fitted effect of over 60% in size
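Luciferase expression driven by the NPC1 promoter was measured in stably transfected Huh7 cells after a 24 h compound incubation, using a luciferase reagent and a luminescence read.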
FLuc modulator: inhibits or activates purified firefly luciferase, miR-21 counter-screen | P08659 | actives 6.9% (n = 360,000) | purified FLuc, Km substrates, luminescence inhibition | Potency, µM (series often up to 57.5 µM), for inactives: top-dose activity change, negative = inhibition, hits mostly inhibitors;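 further: plate controls were vehicle for no effect and reference inhibitor for full effect; nearly all actives have a fitted effect of over 55% in size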
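Purified P. pyralis luciferase (10nM final) with 10uM D-luciferin and 10uM ATP (Km levels) in 50mM Tris acetate pH 7.5, 10mM Mg acetate, 0.01% Tween-20, 0.05% BSA; qHTS 6-point titration, ~60 µM downward; luminescence read.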
ELG1 repair inh: ELG1-dependent DNA repair inhibition. HEK293T ELG1-luciferase reporter, luminescence, 16 h; DNA damage induced by 5-fluorouridine. Potency, µM (highest dose often 46.1 µM), without a hit: at the highest dose activity change, negative = inhibition, most hits filed as inhibitors. actives 2.3% (n = 330,000); further: on the % scale 0 is the no-effect control and ±100 the full control effect; nearly all actives have a fitted effect of over 55% in size
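Overnight (16 hr) co-exposure of 2,000 cells/well to 5-fluorouridine and compound at 37 °C preceded detection. Luciferase was quantified via ONE-Glo luminescence; loss of signal denotes inhibition.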
ELG1 genotoxic: genotoxicity induction in ELG1-luciferase HEK293T cells | Potency, µM (doses to about 46 µM), without a hit: top-dose activity change, positive = activation, usual class: activators | HEK293T ELG1-luciferase reporter, luminescence, 16 h | actives 1.3% (n = 330,000); further: % of control where 0% means no effect; nearly all actives have a fitted effect of over 60% in size
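HEK293T cells expressing luciferase-tagged ELG1 were exposed to compound or DMSO vehicle for 16 hr at 37 °C and 5% CO2. Luciferase activity was then measured with ONE-Glo after 30 min at room temperature.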
ELG1 FLuc counter: luciferase inhibition in cell-free luciferin readout for ELG1 hits. shares compounds with ELG1 repair inh. Potency, µM (top dose mostly 46.1 µM), without a hit: top-dose activity change, negative = inhibition, usual class: inhibitors. AID 624247. actives 3% (n = 350). cell-free firefly luciferase luminescence counter-screen, ViewLux; further: on the % scale 0 is the no-effect control and ±100 the full control effect
ELG1-Luc inh: inhibits ELG1-dependent DNA repair in HEK293T cells, confirmed | actives 68% (n = 670) | shares compounds with ELG1 repair inh | Potency, µM (top dose mostly 46.1 µM), inactives show top-dose activity change, negative = inhibition, actives largely listed as inhibitors | HEK293T ELG1-luciferase levels, luminescence; cells co-treated with 5-fluorouridine; further: on the % scale 0 is the no-effect control and ±100 the full control effect; nearly all actives have a fitted effect of over 55% in size
Target sequence (Q96QE3 whole entry, looked up): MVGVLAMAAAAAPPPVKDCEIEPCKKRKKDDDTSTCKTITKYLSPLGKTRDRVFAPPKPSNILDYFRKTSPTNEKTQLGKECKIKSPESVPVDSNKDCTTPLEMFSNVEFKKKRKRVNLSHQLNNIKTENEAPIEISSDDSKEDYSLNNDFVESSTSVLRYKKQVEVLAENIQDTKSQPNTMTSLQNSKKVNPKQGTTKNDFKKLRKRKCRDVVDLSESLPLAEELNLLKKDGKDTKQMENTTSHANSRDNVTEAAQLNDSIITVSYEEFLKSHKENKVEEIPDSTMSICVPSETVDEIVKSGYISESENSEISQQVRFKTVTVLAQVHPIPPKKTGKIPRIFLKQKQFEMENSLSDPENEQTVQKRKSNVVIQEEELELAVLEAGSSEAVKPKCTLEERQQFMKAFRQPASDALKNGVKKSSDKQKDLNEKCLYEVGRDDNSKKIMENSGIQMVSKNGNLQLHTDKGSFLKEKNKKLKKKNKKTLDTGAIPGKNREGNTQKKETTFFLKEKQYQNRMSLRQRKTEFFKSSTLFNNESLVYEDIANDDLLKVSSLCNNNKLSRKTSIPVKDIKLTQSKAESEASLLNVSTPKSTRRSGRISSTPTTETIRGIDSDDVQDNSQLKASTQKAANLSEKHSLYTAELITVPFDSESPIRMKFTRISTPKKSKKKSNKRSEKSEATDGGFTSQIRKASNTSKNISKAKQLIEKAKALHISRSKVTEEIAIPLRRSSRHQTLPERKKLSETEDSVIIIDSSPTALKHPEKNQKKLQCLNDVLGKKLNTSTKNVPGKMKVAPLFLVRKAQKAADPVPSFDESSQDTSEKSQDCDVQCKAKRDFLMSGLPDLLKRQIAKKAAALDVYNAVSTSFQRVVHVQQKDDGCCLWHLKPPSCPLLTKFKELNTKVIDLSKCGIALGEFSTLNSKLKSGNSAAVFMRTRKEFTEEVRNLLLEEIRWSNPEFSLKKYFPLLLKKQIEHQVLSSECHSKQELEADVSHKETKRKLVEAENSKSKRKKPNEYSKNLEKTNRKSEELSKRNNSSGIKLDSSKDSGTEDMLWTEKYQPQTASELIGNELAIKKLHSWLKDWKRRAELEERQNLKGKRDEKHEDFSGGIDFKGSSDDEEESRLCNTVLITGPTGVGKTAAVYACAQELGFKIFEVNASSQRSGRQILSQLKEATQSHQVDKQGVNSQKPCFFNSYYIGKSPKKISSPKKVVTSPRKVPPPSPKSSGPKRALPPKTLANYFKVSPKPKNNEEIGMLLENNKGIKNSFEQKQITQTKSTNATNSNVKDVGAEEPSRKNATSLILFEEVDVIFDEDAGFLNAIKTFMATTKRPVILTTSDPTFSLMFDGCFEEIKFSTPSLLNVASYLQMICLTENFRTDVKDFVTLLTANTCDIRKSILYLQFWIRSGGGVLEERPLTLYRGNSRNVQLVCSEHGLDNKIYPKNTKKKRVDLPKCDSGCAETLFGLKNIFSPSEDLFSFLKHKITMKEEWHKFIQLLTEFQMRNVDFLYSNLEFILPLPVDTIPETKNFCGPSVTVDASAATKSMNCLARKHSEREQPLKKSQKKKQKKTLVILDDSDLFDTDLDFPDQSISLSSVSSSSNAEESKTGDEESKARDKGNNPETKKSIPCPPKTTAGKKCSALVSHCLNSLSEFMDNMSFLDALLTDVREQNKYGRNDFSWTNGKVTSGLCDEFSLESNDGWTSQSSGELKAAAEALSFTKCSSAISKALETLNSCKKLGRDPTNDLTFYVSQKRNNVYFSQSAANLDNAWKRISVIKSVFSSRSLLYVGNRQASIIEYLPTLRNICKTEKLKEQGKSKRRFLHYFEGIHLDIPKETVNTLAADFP
ELG1 MMS Luc: confirmation of human ELG1 repair inhibitors, MMS stimulated; shares compounds with ELG1 repair inh; HEK293T luciferase-tagged ELG1 level, MMS stimulated; Potency, µM (doses to about 46.1 µM), for inactives: top-dose activity change, negative = inhibition, most hits filed as inhibitors; actives 53% (n = 670); AID 624249; further: on the % scale 0 is the no-effect control and ±100 the full control effect; nearly all actives have a fitted effect of over 60% in size
ELG1 5FU viab: confirmation of ELG1 repair inhibitors: viability with 5FU. shares compounds with ELG1 repair inh. cell viability with 5-FU, ELG1-dependent repair. Potency, µM (series often up to 46.1 µM), for inactives: at the top dose activity change, negative = viability loss, hits mostly cytotoxic. 670 tested, under 10 active. AID 624250;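 further: ELG1-luc HEK293T cells cotreated with 5-fluorouridine at 10 µM final; viability measured 16 h after compound addition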
ELG1 MMS viab: confirmation of ELG1 repair inhibitors: viability with MMS. shares compounds with ELG1 repair inh. Cell viability with MMS, ELG1-dependent DNA repair. Potency, µM (titrated, usually from 46.1 µM), for the others: at the highest dose activity change, negative = viability loss, most hits filed as cytotoxic. actives 33% (n = 670). AID 624251;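 further: ELG1-luc HEK293T cells co-treated with 10 µM MMS; viability read 16 h after compound addition; on the % scale 0 is the no-effect control and ±100 the full control effect; nearly all actives have a fitted effect of over 60% in size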
Cell viab unstim: affects unstimulated cell viability, ELG1 hit counter-screen; shares compounds with ELG1 repair inh; cell viability counter-screen, unstimulated, luminescence; Potency, µM (titrated, usually from 45.9 µM), for inactives: at the highest dose activity change, negative = loss of viability, most hits filed as cytotoxic; actives 8% (n = 900);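 further: compound exposure lasted 16 hours before reading; on the % scale 0 is the no-effect control and ±100 the full control effect; nearly all actives have a fitted effect of over 55% in size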
FLuc biochem: inhibits purified firefly luciferase, counter-screen for ELG1 hits. actives 10% (n = 350). shares compounds with ELG1 repair inh. Potency, µM (top dose mostly 57.5 µM), inactives show at the top dose activity, negative = inhibition, usual class: inhibitors. purified firefly luciferase, luminescence counter-screen; further: on the % scale 0 is the no-effect control and ±100 the full control effect
The depositor's hits bear a star; ? = inconclusive; . = no result given; [ ] = remark or other dose. This is a sample that favours compounds with a hit; in the whole collection about 9.2% have one here. The call rests on the fitted dose curve; in most records, active means well fitted curve in the direction sought with a large enough effect; inconclusive means small, poorly fitted or top-dose-only effect, or another doubt; inactive means no such curve, though single readings can be large; an effect the other way counts as inactive or inconclusive. Potency means the concentration at half of the fitted maximal effect.

SMILES | SMN2 splice enh | Rab9 promoter act | NPC1 promoter act | FLuc modulator | ELG1 repair inh | ELG1 genotoxic | ELG1-Luc inh | ELG1 MMS Luc | ELG1 5FU viab | ELG1 MMS viab | Cell viab unstim | others
COc1ccccc1NC(=O)N1CCN(c2ccc3nnc(-c4ccc(F)cc4)n3n2)CC1 | -3% | -13% | -7% | 5% | ? | -4% | . | . | . | . | .
Cc1cc(NC(=O)CSc2nc(C)c(C)n2CC(C)C)no1 | . | . | . | . | -7% | 2% | . | . | . | . | .
COC(=O)N1CCC2(CCN(Cc3ccccc3OC)CC2)CC1 | -8% | . | . | . | . | . | . | . | . | . | .
CCOc1ccc(C(=O)Nc2cc3c(cc2N2CCCC2)n(CC)c(=O)n3CC)cc1OCC | . | -5% | -4% | 4% | ? | -4% | 16µM* | ? | 12% | ? | ? | ELG1 FLuc counter=2%;FLuc biochem=-8%
O=C(Nc1nc2ccccc2[nH]1)C1CCN(C(=O)c2ccc(F)cc2)CC1 | . | -1% | -4% | -14% | 14% | -2% | . | . | . | . | .
CC(C)(C)c1nc2ccc(NS(=O)(=O)c3ccc(F)c(F)c3F)cc2[nH]1 | . | 0% | -2% | 3% | -4% | 0% | . | . | . | . | .
Cc1ccc(NCc2ccccc2-c2nnc(-c3ccccc3Cl)o2)cc1Cl | -2% | . | . | ? | . | . | . | . | . | . | .
COc1ccc(/C=C2\SC(=S)N(NC(=O)c3ccncc3)C2=O)cc1OC | 9% | -3% | -3% | ? | 9% | 1% | . | . | . | . | .
CN1CCC(NC(=O)NC2CCCCC2)CC1 | . | -2% | -2% | -1% | 9% | -2% | . | . | . | . | .
COC(=O)C1CCN(C(=O)Cn2nnc(-c3cccc(F)c3)n2)CC1 | . | -2% | -5% | 1% | 8% | 0% | . | . | . | . | .
Cc1cc(OCC(=O)Nc2ccncc2)cc(C)c1Cl | . | 3% | -7% | -1% | 2.6µM* | 10% | ? | 2.5µM* | 4% | 2.5µM* | -13%
CCN(CC)S(=O)(=O)c1ccc(N2CCOCC2)c(NC(=O)c2cc(-c3ccccn3)nc3ccccc23)c1 | -38% | 1% | -3% | -4% | 1.8µM* | -12% | 4.4µM* | 5µM* | -9% | 10µM* | ?
Cn1cnc2c(F)c(Nc3ccc(Br)cc3Cl)c(C(=O)NOCCO)cc21 | . | . | . | . | . | . | . | . | . | . | -25%
COc1ccc(Cl)cc1NC(=O)C(C)OC(=O)c1ccc(NS(=O)(=O)c2ccc3[nH]c(=O)[nH]c3c2)cc1 (centres undefined) | -3%[1.84 µM] | 1% | -2% | 1% | 2.9µM* | 2% | 2.8µM* | 3% | ? | -2% | -5%
COc1ccc(CC(=O)Nc2cc(S(=O)(=O)N3CCCCC3)ccc2C)cc1OC | . | -24% | -30% | 3% | 2.1µM* | -6% | ? | 1.4µM* | 3% | 2.5µM* | ?
O=[N+]([O-])c1cc2c(c(CSc3nnc(Nc4ccccc4)s3)c1)OCOC2 | -10% | -11% | 0% | 1% | 4.6µM* | 2% | ? | 1µM* | 0% | 0.79µM* | ?
Cc1cccc(N2CCN(C(=O)c3cccn4c(=O)c5cc(Cl)ccc5nc34)CC2C)c1 (centres undefined) | . | . | . | 0% | . | . | . | . | . | . | .
CCOc1ccc(S(=O)(=O)NCCC(=O)N(C)Cc2cccs2)cc1 | . | 1% | -3% | 0% | 14% | 1% | . | . | . | . | .
COc1ccc(-c2cc(C(=O)Nc3ccc(S(N)(=O)=O)cc3)c3ccccc3n2)cc1OC | . | -1% | 2% | -6% | 2% | 3% | . | . | . | . | .
COc1ccc(CNC(=O)C(c2ccco2)N(Cc2cccs2)C(=O)Cc2cccs2)cc1 (centres undefined) | 3% | -11% | 2% | 4% | 15µM* | -20% | 16µM* | 16µM* | 6% | -4% | -14% | ELG1 FLuc counter=-17%;FLuc biochem=-4%
Cc1ccc(S(=O)(=O)NCCc2cn3c(C)csc3n2)cc1 | . | . | . | -3% | . | . | . | . | . | . | .
O=C(/C=C/CCc1ccc2c(c1)OCO2)N1CCCCC1 | . | . | . | . | ? | 6% | . | . | . | . | .
Cc1c(C(=O)N(Cc2ccc(N(C)C)cc2)Cc2ccco2)oc2cc(Br)ccc12 | 19% | . | . | -2% | . | . | . | . | . | . | .
O=C(CCC1N=C2c3ccccc3N=C(SCC(=O)Nc3cccc(Cl)c3)N2C1=O)NCc1ccco1 (centres undefined) | -8% | . | . | -7% | . | . | . | . | . | . | .
CCOc1ccc(NC(=O)Cn2c(=O)n(CCc3ccccc3)c(=O)c3c4c(sc32)CCCC4)cc1 | 3% | . | . | -6% | . | . | . | . | . | . | .
COc1cccc(CC(NC(C)=O)C(=O)NC2CCN(c3nc(C)cc(C)c3C#N)CC2)c1OC (centres undefined) | -21% | -7% | -1% | -2% | 2.8µM* | -9% | 7.9µM* | 2% | ? | 3% | -4%
